OTUD3 inh: inhibitors of human OTUD3 deubiquitinase; purified OTUD3, Ub-rhodamine fluorescence, 2 h; inhibition, % at 25 µM; 47,000 compounds, 0.7% hits
USP28 block: inhibitors of human USP28 deubiquitinase; Ubiquitin carboxyl-terminal hydrolase 28 (Homo sapiens), Q96RU2; purified USP28, Ub-rhodamine cleavage fluorescence, 30 min; inhibition, % at 25 µM; 47,000 compounds, 3% hits; AID 1645857, 2021
Numbers without * were called inactive. Shown are actives, neighbours in structure and some others; about 3.3% of the full set was active somewhere. Rule as the data show it: active = inhibition above about 30%; inactive = the rest.

SMILES | OTUD3 inh | USP28 block
CO[C@H]1CC[C@H](O)c2c1oc1c3c4c(c(O)c1c2=O)-c1c(cc2cc(C)n(N)c(=O)c2c1O)C[C@@H]4OCO3 | 6 | 8
CN1CCc2c(C#N)c(N3CCOCC3)n3cnnc3c2C1 | -9 | -15
COc1cccc2oc3c4c(cc(OC)c3c(=O)c12)OC1OC=CC41O (stereo unspecified) | -1 | 11
COc1ccc2nc(C(=O)N[C@@H]3COC(=O)[C@H](C(C)(C)O)N(C)C(=O)CN(C)C(=O)CNC(=O)[C@@H]4[C@@H](OC(C)=O)CC=NN4C(=O)[C@H](NC(=O)c4nc5ccc(OC)cc5cc4O)COC(=O)[C@H](C(C)(C)O)N(C)C(=O)CN(C)C(=O)CNC(=O)[C@@H]4[C@@H](OC(C)=O)CC=NN4C3=O)c(O)cc2c1 | -13 | -4
Cc1cc(OCC(=O)NCC(=O)N2CC[C@@]3(O)CCCC[C@H]3C2)c2c3c(c(=O)oc2c1)CCC3 | 9 | 8
COC(=O)[C@]1(O)O[C@@]2(C(=O)OC)c3c(oc4cc(C)cc(O)c4c3=O)[C@H]3c4c(oc5cc(C)cc(O)c5c4=O)C[C@H]1[C@H]32 | 32* | 29
COc1ccc(OC)c(-c2c(C#N)c(C)nc3c2N2CCC3CC2)c1 | 33* | 94*
CO[C@H]1[C@@H](O)[C@H](C)O[C@H](O[C@H]2[C@H](Oc3cccc4c(O)c5c(=O)oc6ccc(C)c7c(=O)oc(c34)c5c67)O[C@H](C)[C@H](O)[C@@H]2O)[C@@H]1O | 51* | 65*
CC1CC[C@@]2(NC1)O[C@H]1C[C@H]3[C@@H]4CC=C5C[C@@H](O)CC[C@]5(C)[C@H]4CC[C@]3(C)[C@H]1[C@@H]2C (stereo partly specified) | 14 | 31*
CN=C1NC(=O)[C@H]([C@@H](C)c2c[nH]c3ccccc23)O1 | 16 | 4
CN(C)Cc1c[nH]c2c(OCc3ccccc3)cccc12 | 15 | 45*
CC(C)N(C)C(=O)C1=NOC2(CCCNC2)C1 (stereo unspecified) | -3 | -11
CN(C)[C@@H]1C(=O)C(C(N)=O)=C(O)[C@@]2(O)C(=O)C3=C(O)c4c(O)cccc4[C@@](C)(O)C3[C@H](O)[C@@H]12 (stereo partly specified) | 90* | 87*
Cc1cccc(C2(c3cccc(C)c3)OCCN(C)C2C)c1 (stereo unspecified) | -72 | -94
CC(C)[C@@H]1NC(=O)[C@H](C)OC(=O)[C@@H](C(C)C)NC(=O)[C@@H](C(C)C)OC(=O)[C@H](C(C)C)NC(=O)[C@H](C)OC(=O)[C@@H](C(C)C)NC(=O)[C@@H](C(C)C)OC(=O)[C@H](C(C)C)NC(=O)[C@H](C)OC(=O)[C@@H](C(C)C)NC(=O)[C@@H](C(C)C)OC1=O | -11 | -8
CCCCCC(O)c1c(O)cc2c(c1O)C(=O)c1c(O)cc(O)cc1C2=O (stereo unspecified) | -74 | -48
CC[C@@H]1[C@@H](O)N2C3C[C@H]1C1[C@@H](O)[C@]4(C[C@@H]12)c1ccccc1N(C)C34 (stereo partly specified) | -8 | -12
O=C1CSC(c2ccc(F)cc2)c2c(n(C3CCCCCC3)[nH]c2=O)N1 (stereo unspecified) | 8 | 11
CN(C[C@H]1CN2CC[C@H]1C[C@@H]2CNC(=O)Nc1cccc(F)c1)c1ccccc1 | -2 | -4
CC(C)c1cc2c(c(O)c1O)C1(C(=O)O)CCCC(C)(C)C1CC2 (stereo unspecified) | 46* | 53*
CC(C)=CCCC1(C)C=Cc2c(O)c3c(c(CC=C(C)C)c2O1)O[C@]12C(=C[C@@H]4CC1C(C)(C)O[C@@]2(C/C=C(/C)C(=O)O)C4=O)C3=O (stereo partly specified) | 77* | 90*
C[C@@H]1CC[C@@]2(NC1)OC1CC3C4CC=C5C[C@@H](O)CC[C@]5(C)C4CC[C@]3(C)C1[C@@H]2C (stereo partly specified) | 11 | 5
CCN1CCC2(COCc3c(C)nc(NCC4CC4)nc32)C1 (stereo unspecified) | -11 | -7
CO[C@H](c1ccccc1)[C@@H]1NC(=O)[C@H](C)NC(=O)[C@H](C[C@@H](C)CO)N(C)C(=O)[C@H]([C@H](O)c2cn(C(C)(C)[C@@H]3CO3)c3ccccc23)NC(=O)[C@H]([C@H](C)C=C(C)C)NC(=O)[C@H](CC(C)C)N(C)C(=O)[C@H](C(C)C)NC1=O | 19 | -2
Cn1c(=O)c2ncnnc2n(C)c1=O | 90* | 96*
Cc1nn(C2CCOC(C)(C)C2)c2c1C(c1ccc([N+](=O)[O-])cc1)SCC(=O)N2 (stereo unspecified) | 1 | -5
